Screening results from PubChem.
USP28 inh = inhibitors of human USP28 deubiquitinase; Q96RU2; purified USP28, Ub-rhodamine cleavage fluorescence, 30 min; inhibition, % at 25 µM; actives 3% (n = 47,000); AID 1645857
OTUD3 inh = blocks human OTUD3 ubiquitin-rhodamine cleavage; purified OTUD3, Ub-rhodamine fluorescence, 2 h; inhibition, % at 25 µM; actives 0.7% (n = 47,000); AID 1645858
USP30 inh = blocks human USP30 ubiquitin-rhodamine cleavage. actives 5.3% (n = 47,000). Q70CQ3. purified USP30, Ub-rhodamine cleavage fluorescence. inhibition, % at 25 µM
Target sequence (Q70CQ3 whole entry, looked up): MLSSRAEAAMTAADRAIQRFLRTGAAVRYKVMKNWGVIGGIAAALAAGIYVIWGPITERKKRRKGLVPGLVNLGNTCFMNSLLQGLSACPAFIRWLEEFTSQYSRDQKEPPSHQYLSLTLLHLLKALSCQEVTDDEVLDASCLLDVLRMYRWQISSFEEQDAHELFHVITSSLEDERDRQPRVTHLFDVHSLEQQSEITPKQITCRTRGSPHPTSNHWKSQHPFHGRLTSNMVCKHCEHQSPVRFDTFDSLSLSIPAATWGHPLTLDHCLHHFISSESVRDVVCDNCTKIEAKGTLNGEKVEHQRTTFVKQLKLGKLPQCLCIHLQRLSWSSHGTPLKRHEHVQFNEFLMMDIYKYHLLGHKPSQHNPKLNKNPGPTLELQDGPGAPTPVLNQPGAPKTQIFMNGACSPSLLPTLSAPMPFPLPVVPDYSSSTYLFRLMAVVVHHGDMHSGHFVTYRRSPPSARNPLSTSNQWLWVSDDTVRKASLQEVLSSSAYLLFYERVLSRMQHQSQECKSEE
USP17 inh = inhibitors of human USP17 deubiquitinase. A8MUK1. purified USP17, Ub-rhodamine cleavage fluorescence, 3 h. inhibition, % at 50 µM. actives 6.5% (n = 47,000). AID 1645855
Numbers stand for hits; 0 = inactive; - = no result shown. Rows were chosen to be rich in hits. Some 11% of all compounds tested hit in one or more screens of this group. No stated cut-off is given here; in the data, active means inhibition above about 30%; inactive means the rest.

SMILES	USP28 inh	OTUD3 inh	USP30 inh	USP17 inh
FC(F)(F)c1ccccc1CCN1CCc2nc3ccc(Cl)cc3cc2C1	0	0	0	0
O=C(Oc1cc(O)cc2c1C[C@@H](OC(=O)c1cc(O)c(O)c(O)c1)[C@@H](c1cc(O)c(O)c(O)c1)O2)c1cc(O)c(O)c(O)c1	78	73	0	77
CSCCC(NC(=O)COc1ccc(Cl)cc1)c1nc2ccccc2[nH]1 (centres undefined)	0	0	0	-
COc1ccccc1CNC(=O)Cn1c(=O)c2c(ncn2CC(C)C)n(Cc2ccccc2)c1=O	0	0	31	0
CC(C)(C)OC(=O)NCc1ccc(C(=O)Nc2ccc(Cl)cn2)cc1	0	0	34.2	0
COc1ccc(S(=O)(=O)N2CCC(C(=O)Nc3ccc4c(c3)OCO4)CC2)cc1	38	0	0	0
O=C(COc1ccccc1)Nc1cnc(-c2ccc(Cl)cc2)nc1	0	0	0	31
Cc1ccc(Cl)cc1N1CCN(CC(=O)c2cc(C)n(C)c2C)CC1	0	0	0	0
O=C1CC2(C(=O)N(Cc3ccc([N+](=O)[O-])cc3)c3ccccc32)c2cn[nH]c2N1 (centres undefined)	0	0	0	-
CCOC(=O)c1cnn(-c2ccccc2)c1NC(=O)c1ccc([N+](=O)[O-])o1	0	0	0	0
COc1ccc(S(=O)(=O)N2CCC[C@H](Cn3nnc(-c4ccccn4)n3)C2)cc1	0	0	0	0
CCn1c(=O)c(C(=O)Nc2ccc(Br)cc2)nc2ccccc21	0	0	0	34
COc1ccc(NC(=O)CC(=O)c2ccc([N+](=O)[O-])cc2)cc1S(=O)(=O)Nc1ccc(Br)cc1	42	0	60	34
O=C(CCCC(=O)c1ccccc1)Nc1ccc(F)cc1	0	0	0	56
NC(N)=NCCCC(N)C(=O)CC(Cc1ccccc1)C(=O)O (centres undefined)	0	0	0	0
COc1ccc(CCNC(=O)Cn2c(=O)c3sccc3n(Cc3cccc([N+](=O)[O-])c3)c2=O)cc1OC	0	0	44	0
O=C(Cc1ccccc1)N1CCN(c2nc3ccc(Cl)cc3s2)CC1	0	0	33	0
COc1ccc(N(C)C(=O)CN(c2ccc(OC)cc2)S(=O)(=O)c2c(C)nn(C)c2C)cc1	0	0	0	0
Cc1ccc(-n2cc(C(=O)NCCCc3ccccc3)nn2)cc1	0	0	49	0
O=C(Oc1ccccc1)C1CCN(c2ccc(S(=O)(=O)N3CCOCC3)cc2[N+](=O)[O-])CC1	0	0	0	0
C=C1C(=O)O[C@@H]2C(=O)O[C@@H](CCCCCCCC)[C@H]12	0	0	0	0
CCOc1cccc(C(=O)Nc2nc(-c3ccc(OCC)c(OC)c3)ns2)c1	0	0	0	0
COc1ccccc1NS(=O)(=O)c1cc([N+](=O)[O-])ccc1NCC1COc2ccccc2O1 (centres undefined)	0	0	0	0
Cn1ccnc1C(=O)N1C[C@@H]2CCN(c3cccnc3)C[C@@H]2C1	0	0	0	0
CCc1ccc(-c2cc3c(=O)n(Cc4nc(-c5ccccn5)no4)ccn3n2)cc1	0	0	0	31
SMILES	USP28 inh	OTUD3 inh	USP30 inh	USP17 inh
CCOc1ccc2cc3c(nc2c1)OC(=O)N(Cc1ccc(OC)cc1)C3	0	0	38	0
CCc1ccccc1N(CC)C(=O)c1cccc2c1SCCC2=O	0	0	33.0	0
CCN1CCN(c2nc3ncn(CC(=O)Nc4cccc(F)c4)c(=O)c3s2)CC1	0	0	0	0
CN1CC[C@@H]2[C@H]1C(=O)NC[C@H](CCC(=O)N1CCN(c3ccccn3)CC1)N2C	44	0	0	0
CC(C)(C)c1cc(C[C@@H]2C[C@H](NC(=O)N3CCOCC3)C2(C)C)no1	0	0	69	39
Cc1ccccc1NC(=O)Cn1ccc2ccn(Cc3ccccc3)c2c1=O	0	0	0	0
CC(C)(C)c1ccc(Cn2nnc3c(=O)[nH]c(C4CCN(S(=O)(=O)c5ccc(S(=O)(=O)NC6CC6)cc5)CC4)nc32)cc1	32	0	0	64
O=C(COc1ccccc1)Nc1cnc(-c2ccccc2)nc1	0	0	0	44
COc1ccc(CCNC(=O)c2cc(-c3cccnc3)n[nH]2)cc1OC	0	0	0	0
O=C(N[C@@H]1C[C@@H](Oc2cccc(F)c2)[C@H](O)[C@H]1O)c1cccnc1	0	0	0	0
COc1ccc(S(=O)(=O)N(Cc2ccc3c(c2)CCO3)C2CC2)cc1	0	0	0	0
O=c1ccn(-c2ccccc2)nc1-c1nc(-c2ccc(Br)cc2)no1	0	0	0	37
Cc1ccnc(SCc2cc(=O)c(OC(=O)c3c(F)cccc3Cl)co2)n1	0	0	0	39
COc1ccc(CN2C(=O)N[C@@H](CCC(=O)Nc3cccc(Cl)c3)C2=O)cc1	0	0	0	0
Cc1ccc(-n2nc(C)c3nc(CCC(=O)Nc4ccc(OC(F)(F)F)cc4)c(=O)n(C)c32)cc1	0	0	31	0
Cc1cc(C)n2nc(C(=O)NCc3ccc4c(c3)OCO4)nc2n1	0	0	0	0
Cc1ccccc1-c1nc2c3c(C)c(C)n(-c4cccnc4)c3ncn2n1	0	0	0	0
O=C(Nc1noc(-c2ccccc2)n1)c1ccc(Br)cc1	0	0	0	0
Cc1c(Cl)cccc1NC(=O)CSc1nc2cn(C)nc2c(=O)n1CC1CC1	0	0	0	0
Cc1c(CC(=O)N2CCN(c3ncccn3)CC2)c(=O)oc2cc(O)ccc12	0	0	0	62.6
COc1cccc(Cn2c(=O)c3cccnc3n(-c3ccccc3)c2=O)c1	0	0	0	-
Cc1ccc(C(=O)Nc2ncn(CC(=O)Nc3ccccc3)n2)cc1	0	0	41	0
Cc1ccc(-c2cc3c(=O)n(Cc4noc(CN5CCCCC5)n4)ccn3n2)cc1	0	0	0	0
CCCn1nnc(NCc2ccc(OCc3ccc(Cl)cc3Cl)cc2)n1	0	0	0	0
COc1ccc(OCC(=O)NCCC2=CCCCC2)c([N+](=O)[O-])c1	0	0	0	0
SMILES	USP28 inh	OTUD3 inh	USP30 inh	USP17 inh
CC(=O)Nc1ccc(NC(=O)CCc2c(C)c3c(C)nn(-c4ccccc4)c3n(C)c2=O)cc1	0	0	0	0
c1ccc2c(-c3nc(C4CC4)no3)nnc(NCc3ccncc3)c2c1	0	0	0	53
Cc1ccc(NC(=O)CNc2nc(Nc3ccccc3)nc(Nc3ccccc3)n2)cc1	0	0	0	0
COc1ccc(OCC(=O)Nc2ccc3c(c2)CCC(=O)N3Cc2ccccc2)cc1	0	0	32.4	0
CC(=O)Nc1ccc(S(=O)(=O)N2CCC(C(=O)Nc3ccc4cc[nH]c4c3)CC2)cc1	0	0	0	0
COc1ccc(COc2ncnc3cc(Cl)ccc23)cc1	48	0	0	0
Cc1cccc(NC(=O)CSc2ccc(-c3nc(C)no3)cn2)c1	0	0	0	0
Cc1cccn2cc(C(=O)N3CCC4(CC3)OCCO4)nc12	0	0	0	0
